ROC1-CUL1 inh = blocks human RBX1-Cullin-1 di-ubiquitin formation | in vitro K48 di-Ub FRET, acceptor:donor ratio, 45 min | inhibition, % at 10 µM | 140,000 compounds, 0.6% hits | AID 1347404; in the data active means inhibition above about 25%
Target sequence (P62877 whole entry, looked up): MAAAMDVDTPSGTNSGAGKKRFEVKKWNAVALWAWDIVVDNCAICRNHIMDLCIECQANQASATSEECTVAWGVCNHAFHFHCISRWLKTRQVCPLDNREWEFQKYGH
Target sequence (Q13616 whole entry, looked up): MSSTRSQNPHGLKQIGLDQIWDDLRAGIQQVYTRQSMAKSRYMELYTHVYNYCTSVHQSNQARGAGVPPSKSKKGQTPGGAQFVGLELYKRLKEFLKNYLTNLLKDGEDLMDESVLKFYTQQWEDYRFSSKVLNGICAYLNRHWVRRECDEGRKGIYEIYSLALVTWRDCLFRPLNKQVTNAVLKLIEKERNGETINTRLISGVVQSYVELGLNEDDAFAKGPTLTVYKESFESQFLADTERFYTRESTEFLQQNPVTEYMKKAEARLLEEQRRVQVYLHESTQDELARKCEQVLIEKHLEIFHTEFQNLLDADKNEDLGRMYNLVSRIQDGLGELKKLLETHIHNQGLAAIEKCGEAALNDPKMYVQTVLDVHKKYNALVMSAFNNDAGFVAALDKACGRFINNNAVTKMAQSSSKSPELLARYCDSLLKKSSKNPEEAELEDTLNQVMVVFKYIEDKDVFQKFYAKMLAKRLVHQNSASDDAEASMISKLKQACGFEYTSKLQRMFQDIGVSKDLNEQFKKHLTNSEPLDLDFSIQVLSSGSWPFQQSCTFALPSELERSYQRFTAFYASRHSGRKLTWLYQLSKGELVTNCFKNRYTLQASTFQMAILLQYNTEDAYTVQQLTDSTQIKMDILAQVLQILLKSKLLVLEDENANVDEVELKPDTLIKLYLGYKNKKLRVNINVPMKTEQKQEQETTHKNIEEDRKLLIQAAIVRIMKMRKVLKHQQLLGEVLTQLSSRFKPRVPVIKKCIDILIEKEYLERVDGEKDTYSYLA
Of the large screens only hits and unclear results are named; the others gave an inactive call. This is one part of a sample in which hits are shown more often than they occur.

COc1ccc(C=C2C(=O)N(C)C(=O)N(C)C2=O)cc1	none
COc1ccccc1OCCCn1cc(C(=O)C(F)(F)F)c2ccccc21	none
Cc1cc(C=C2C(=O)NC(=S)NC2=O)c(C)n1-c1ccc2c(c1)OCO2	ROC1-CUL1 inh 52.0
CNC(=O)Oc1c(Br)cc2sc(=O)oc2c1Br	ROC1-CUL1 inh 33.7
CCOC(=O)C1C(=N)OC(C)=C(C(C)=O)C12C(=O)Nc1ccccc12 (stereo not given)	none
Cc1cc(/C=C2\C(=O)NC(=S)N(c3cccc(Cl)c3Cl)C2=O)c(C)n1-c1cc(C(=O)O)cc(C(=O)O)c1	ROC1-CUL1 inh 96.2
CSCc1nnc2n1-c1ccc(Cl)cc1C(c1ccccc1C)=NC2	none
O=C1NC(=S)NC(=O)C1=Cc1cc(Br)ccc1OCc1ccc(Cl)cc1	none
CC12CN3CC(C)(CN(C1)C3Cc1ccccc1)C2=O (stereo not given)	none
CN(C)C(=O)Oc1c(Br)cc(Br)c(OC(=O)N(C)C)c1Br	none
Cc1ccccc1C1=NCc2nnc(C)n2-c2ccc(Cl)cc21	none
Cc1ccc(NC(=O)CN2CC(c3ccccc3)CC2=O)cc1C (stereo not given)	none
CCN(CC)c1ccc(/C=C2\C(=O)NC(=S)N(C)C2=O)o1	none
O=C1NC(=S)NC(=O)C1=Cc1cn(Cc2ccc(Cl)cc2Cl)c2ccccc12	none
Cc1ccc(N2C(=O)/C(=C\c3ccc(-c4cccc(C(=O)O)c4)o3)C(=O)NC2=S)cc1	ROC1-CUL1 inh 89.6
CCN(CC)c1ccc(/C=C2\C(=O)NC(=S)N(c3ccc(OC)cc3OC)C2=O)o1	none
COc1cc(CN2CCN(C(=O)Cc3ccccc3)CC2)cc(OC)c1OC	none
CCOc1ccc(NN=C(C#N)C#N)cc1	none
CCC1(c2ccccc2)C(=O)NC(=O)N(CCN2CCOCC2)C1=O (stereo not given)	none
CCn1ccnc1CN1CCCC(C(=O)c2cccc(Cl)c2)C1 (stereo not given)	none
O=C(c1ccc2c(c1)OCO2)C1CCCN(C2CCSCC2)C1 (stereo not given)	none
O=C(O)C1CC(C(=O)O)C2c3ccccc3C12 (stereo not given)	none
COc1cc(C2SCC(=O)Nc3c2c(-c2ccccc2)nn3-c2ccccc2)cc(OC)c1OC (stereo not given)	none
Cc1nc2c(c(=O)n1Cc1ccc(Cl)cc1)C(c1cccs1)c1c(c3ccccc3oc1=O)O2 (stereo not given)	none
Cc1cccc(N2C(=O)/C(=C/c3cc(C)n(-c4ccc(C(=O)O)c(Cl)c4)c3C)C(=O)NC2=S)c1C	none
CCOC(=O)[C@]12C[C@](C)(c3ccccc3)[C@@]1(c1ccccc1)NC(=O)C2=O	none
O=C1NC(=S)N(c2ccc(Br)cc2)C(=O)/C1=C/c1ccc(-c2ccccc2C(=O)O)o1	ROC1-CUL1 inh 82.7
CNC(=O)Oc1cccc(-c2c[n+]3cc(Cl)ccc3n2C)c1	none
O=C1NC(=S)NC(=O)C12C(c1ccccc1)NC(=S)NC2c1ccccc1 (stereo not given)	ROC1-CUL1 inh 35.0
CCCCOC(=O)c1cc(-c2ccc(C=C3C(=O)NC(=O)NC3=O)o2)ccc1Cl	ROC1-CUL1 inh 98.0
CC(=O)Nc1ccc2n(C)c(-c3cccc(OC(=O)N(C)C)c3)c[n+]2c1	none
CC12CC(=O)C3C(CC[C@H]4CC(=O)C=CC34C)C1CCC2=O (stereo not given in full)	none
Cc1cc(C=C2C(=O)NC(=S)NC2=O)c(C)n1-c1cccc(C(F)(F)F)c1	ROC1-CUL1 inh 26.4
COc1ccc(-n2cccc2C=C2C(=O)NC(=O)NC2=O)cc1	none
Cc1c(Cl)cccc1N1C(=O)/C(=C/c2ccc(-c3ccc(C(=O)O)cc3)o2)C(=O)NC1=S	ROC1-CUL1 inh 51.8
Cc1ccc(OCCn2c(C)c(C=C3C(=O)NC(=S)NC3=O)c3ccccc32)c(C)c1	none
Cc1ccc2n(C)c(-c3ccc(OC(=O)N(C)C)cc3)c[n+]2c1	none
COc1cccc(CN2CCN(CC(C)C)C(CCO)C2)c1 (stereo not given)	none
OC12CC(C3COC1O3)n1cnnc1N2 (stereo not given)	none
COc1ccc(/C=C2/C(=O)N(Cc3ccco3)C(=O)N(C(C)C)C2=O)cc1	ROC1-CUL1 inh 102.5
COc1cc(C=C2C(=O)NC(=S)NC2=O)ccc1OCc1ccc(F)cc1	none
CC(Cc1ccc(OCCN(C)C)cc1)N(C)C (stereo not given)	none
CC(O)(CCN1CCN(CCOC(c2ccc(F)cc2)c2ccc(F)cc2)CC1)c1ccccc1 (stereo not given)	none
CCOc1ccc2c(c1)OC1(C)CC2C(C(C)=O)C(=O)N1 (stereo not given)	none
COc1ccc(Cl)cc1C(=O)C1CCCN(Cc2ccn[nH]2)C1 (stereo not given)	none
COC(=O)c1ccc(-n2c(C)cc(/C=C3\C(=O)NC(=S)N(c4cccc(Cl)c4Cl)C3=O)c2C)c(C)c1	ROC1-CUL1 inh 31.3
CCOc1ccc(N2C(=O)/C(=C/c3ccc(CN(CCC#N)S(C)(=O)=O)o3)C(=O)NC2=S)cc1	none
O=C1NC(=S)NC(=O)C1=Cc1c(Cl)cccc1Cl	none
Cc1ccc(C)c(OCC#CCN2CCOCC2)c1C	none
COC12ONC(c3ccccc3O)C1N1CCC2CC1 (stereo not given)	none
CC(C)(C)N(c1ccccc1)[N+](=O)[O-]	none
CC(C)N1C(=O)/C(=C/C=C/c2ccco2)C(=O)N(Cc2ccco2)C1=O	none
CCC(=O)N[C@@H]1c2ccccc2C2(CCN(C(=O)C3C(C)(C)C3(C)C)CC2)[C@H]1OCc1cccnc1	none
CN(C)C(=O)Oc1ccc(-c2c[n+]3cc(C(F)(F)F)ccc3n2C)cc1	none
N=C1Oc2c(c(=O)oc3ccccc23)C2(C(=O)Nc3ccc(Br)cc32)C1C(=O)OCc1ccccc1 (stereo not given)	none
